This is a sample that favours compounds with a hit; in the whole collection about 3% have one here.
FBA Mtb inh = inhibits M. tuberculosis FBA enzyme; P9WQA3; purified M. tuberculosis FBA, fluorescence read-out; inhibition, % at 1 µM; hit rate 2.3% among 360,000;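 further: 0% = vehicle and 100% = reference inhibitor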
GDH-TPI counter-1 = counter-screen for M. tuberculosis FBA inhibitors: GDH-TPI coupled enzymes. GDH-TPI coupled enzyme counterscreen, NADH absorbance. hit rate 1.2% among 360,000. inhibition, % at 4.8 µM; in the data active means inhibition above about 30%;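 further: 0% = DMSO wells and 100% = wells lacking the enzyme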
FadD28 binding = blocks FadD28 binding to the bisubstrate probe | hit rate 0.22% among 360,000 | inhibition, % at 12.5 µM | fluorescence polarization | AID 588549; in the data active means inhibition above about 8.5%, passing the limit was not always enough
Rv3671c protease = inhibits the M. tuberculosis serine protease Rv3671c. hit rate 0.048% among 320,000. inhibition, % at 5.96 µM. P9WHR9; in the data active means inhibition above about 38%;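 further: extracellular domain of Rv3671c used as enzyme; 0% = enzyme with DMSO and 100% = no enzyme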
Target sequence (P9WHR9 whole entry, looked up, the tested form may be a part): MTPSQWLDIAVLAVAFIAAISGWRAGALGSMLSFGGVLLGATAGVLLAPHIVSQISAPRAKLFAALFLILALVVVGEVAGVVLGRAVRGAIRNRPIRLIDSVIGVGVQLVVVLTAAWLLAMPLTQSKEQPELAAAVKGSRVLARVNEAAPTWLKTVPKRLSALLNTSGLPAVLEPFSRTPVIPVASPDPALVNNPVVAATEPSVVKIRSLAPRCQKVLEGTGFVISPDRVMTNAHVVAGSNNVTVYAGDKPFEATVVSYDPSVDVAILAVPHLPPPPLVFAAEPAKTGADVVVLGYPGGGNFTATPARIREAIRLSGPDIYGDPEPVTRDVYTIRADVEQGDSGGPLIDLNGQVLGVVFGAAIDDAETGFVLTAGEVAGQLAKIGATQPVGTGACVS
Mtb BioA inh = BioA (M. tuberculosis) enzyme inhibition | purified M. tuberculosis BioA enzyme, plate reader | inhibition, % at 9.99 µM | hit rate 0.096% among 360,000 | AID 602481; in the data active means inhibition above about 40%
Mtb FBA confirm = Mtb FBA inhibition, confirmed; inhibition, % at 1 µM; shares compounds with FBA Mtb inh; hit rate 78% among 5,600; purified M. tuberculosis FBA, fluorescence read-out; AID 651616;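 further: 0% = vehicle wells and 100% = reference inhibitor wells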
GDH-TPI counter-2 = inhibits GDH-TPI coupling enzymes, flagging Mtb FBA hits; shares compounds with FBA Mtb inh; inhibition, % at 1 µM; hit rate 81% among 5,600; GDH-TPI coupled enzyme counterscreen, fluorescence; in the data active means inhibition above about 10%
Numbers without * were called inactive; . = not tested or not shown; + = active, no number. Unless noted, no stated cut-off is given here; in the data, active means inhibition above about 27%; inactive means the rest.

SMILES	FBA Mtb inh	GDH-TPI counter-1	FadD28 binding	Rv3671c protease	Mtb BioA inh	Mtb FBA confirm	GDH-TPI counter-2
Clc1ccc(CNc2cnccn2)cc1Cl	61.2*	7.6	-0.3	0.2	-3.6	5.7	2.8
O=C(O)C[C@@H]1C[C@H]2c3cc(NC(=O)C4CCC4)ccc3O[C@H]2[C@H](CO)O1	.	.	.	.	-0.9	.	.
CC(=O)Nc1ccc(-c2ccnc3c2CC(C)(C(=O)Nc2ccc(Cl)c(C(F)(F)F)c2)O3)cc1 (stereo unspecified)	2.5	13.3	-1.5	.	-0.4	.	.
CN(C)/C=N/c1nc2nccc(-c3ccc(F)cc3)n2n1	87.7*	0.6	-3.5	2.8	.	62.5*	56.0*
N#Cc1c(NCCCO)nc(-c2ccccc2)c2c1CCCC2	51.5*	20.6	-2.1	-6.9	-4.0	57.5*	36.3*
N#Cc1cc2c(ccc3ccccc32)oc1=O	73.1*	1.0	0.0	-3.3	.	168.1*	140.7*
CCOC(=O)Cc1csc(/N=C/c2c(O)n(-c3ccccc3C(F)(F)F)c(=O)c3ccccc23)n1	104.8*	17.9	-5.1	-1.8	-1.3	85.8*	58.4*
CC(C)n1c(=O)c2ccccc2n1Cc1cn(CCc2c[nH]c3ccccc23)nn1	5.0	.	-4.4	.	-0.2	.	.
Cc1nc2ccccc2[nH]c1=O	5.7	2.6	-1.4	8.7	.	.	.
CCN1[C@@H]2c3ccc(-c4cccnc4)c(=O)n3C[C@@H]2[C@@H](CO)[C@@H]1C(=O)NCCc1cn(C)cn1	.	.	.	.	2.1	.	.
N#Cc1ccc(CNc2cnccn2)cc1	68.6*	5.2	-0.1	-7.7	-0.4	1.0	-1.6
COc1cccc2sc(Nc3nc(-c4cc5ccccc5oc4=O)cs3)nc12	1.3	15.1	-2.1	-1.2	-2.1	.	.
Cc1ccsc1/C=C/c1ccc2cccc(O)c2n1	-2.2	8.0	-4.0	4.1	-1.7	.	.
Nc1nc2nccc(-c3ccccn3)n2n1	38.5*	6.4	0.4	3.9	.	+	+
C[C@@H]1CN([C@@H](C)CO)C(=O)c2cc(NS(=O)(=O)c3ccc(F)cc3)ccc2O[C@@H](C)CCCCO[C@@H]1CN(C)CC1CCCCC1	.	.	.	.	3.5	.	.
COc1ccc(-c2oc3ccccc3c2C(=O)OCc2ccccc2)cc1	98.5*	6.8	-3.4	-6.1	-1.3	+	175.4*
S=c1[nH]c(-c2ccccc2)cn1/N=C/c1ccc(Br)cc1	32.5*	1.3	-0.6	9.3	.	170.2*	126.2*
Oc1ccc(-c2nccs2)cc1	47.4*	18.4	2.0	.	-0.5	108.3*	86.2*
C=CCOc1c2ccc(C(=O)NCc3ccc(C)cc3)cc2nn1C	12.5	-10.0	-0.9	-2.6	0.9	.	.
c1ccc2[nH]c(-c3ccncc3)nc2c1	29.6*	2.5	0.0	-1.8	.	+	179.0*
CCOC(=O)COc1nc(-c2ccc(C)cc2)cc(-c2ccco2)c1C#N	0.9	-12.2	-0.7	-1.2	.	.	.
Cn1ncc2c(Nc3ccc(Cl)cc3)ncnc21	-2.6	-0.8	-3.3	-6.4	2.6	.	.
Cc1ccc(S(=O)(=O)c2c(N)n(NC(=O)c3ccco3)c3nc4ccccc4nc23)cc1	35.5*	19.1	-2.8	-4.6	0.3	-3.3	0.3
C/C(=N\NC(=O)c1cc(C)oc1C)c1ccc(C)c([N+](=O)[O-])c1	-1.6	7.4	-3.5	-6.3	5.9	.	.
COCCNC(=O)C[C@H]1C=C[C@@H](NC(=O)NC2CCCCC2)[C@@H](CO)O1	.	.	.	.	-0.2	.	.
C[C@@H]1CN([C@@H](C)CO)C(=O)c2cc(NC(=O)CCC(F)(F)F)ccc2O[C@@H]1CN(C)Cc1ccc(C(=O)O)cc1	.	.	.	.	-3.1	.	.
CCCC#Cc1ccc2c(c1)O[C@@H](CN(C)C(=O)c1ccccn1)[C@H](C)CN([C@H](C)CO)S2(=O)=O	.	.	.	.	1.6	.	.
c1ccc(CNc2c(-c3cccc(SC4CCCCC4)c3)nc3ccccn23)cc1	46.5*	15.6	1.2	5.4	0.7	99.9*	65.1*
